Source: PubChem BioAssay
TSHR antagonist: human thyrotropin receptor antagonism | P16473 | TSHR-expressing cells, TSH-stimulated cAMP HTRF, 2 h; active compounds read low | activity change, negative = inhibition, % at 11.5 µM | 330,000 compounds, 0.2% hits;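 active = activity change below a set negative limit, meaning inhibition stronger than a set level, cut at about -70% in these data; inconclusive = activity change between two set negative limits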; note: % is set by controls: 0 for no effect and ±100 for the full control effect
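TSHR-expressing cells, 200/well, pre-treated with compound, then stimulated with EC80 TSH (4nM final) for 2 hours at 37 deg C. cAMP measured by competitive HTRF: anti-cAMP cryptate antibody in lysis buffer plus cAMP-d2, read after 30 minutes at room temperature.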
uPA generation: inhibitors of cell surface uPA generation | cell surface uPA generation assay, qHTS | Potency, µM (doses to about 38.3 µM), without a hit: at the top dose activity change, negative = inhibition, most hits filed as inhibitors | 330,000 compounds, 0.31% hits | AID 540303; active = well fitted inhibition curve with a large enough effect; inconclusive = small, poorly fitted or top-dose-only effect; inactive = no such curve, though single readings can be large or run the other way; tested in mouse RAW 264.7 cells; note: potency is the fitted concentration of half-maximal effect; % is set by controls: 0 for no effect and ±100 for the full control effect; nearly all actives have a fitted effect of over 55% in size
VDR inhibitor: blocks the human vitamin D receptor | VDR-SRC2-3 peptide fluorescence polarization, 2 h | Potency, µM, without a hit: max response, negative = inhibition, hits mostly inhibitors | 400,000 compounds, 0.93% hits | P11473; note: potency is the fitted concentration of half-maximal effect; % is set by controls: 0 for no effect and ±100 for the full control effect
Target sequence (P11473 whole entry, looked up): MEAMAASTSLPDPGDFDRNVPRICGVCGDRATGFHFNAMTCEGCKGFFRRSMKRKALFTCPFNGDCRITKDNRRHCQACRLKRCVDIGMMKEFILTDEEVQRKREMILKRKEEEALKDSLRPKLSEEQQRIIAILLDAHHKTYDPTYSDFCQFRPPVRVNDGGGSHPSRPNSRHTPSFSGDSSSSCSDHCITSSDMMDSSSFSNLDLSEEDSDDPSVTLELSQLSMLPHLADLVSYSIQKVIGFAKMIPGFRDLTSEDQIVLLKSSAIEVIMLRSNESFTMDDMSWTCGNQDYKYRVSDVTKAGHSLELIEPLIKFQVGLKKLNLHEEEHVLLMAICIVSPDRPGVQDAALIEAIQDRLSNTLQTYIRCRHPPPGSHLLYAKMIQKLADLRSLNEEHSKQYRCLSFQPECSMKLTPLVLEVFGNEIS
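Fluorescence polarization assay measuring small-molecule disruption of VDR binding to the coregulator peptide SRC2-3. Compounds were pin-transferred (23 nl) into the reagent mix and incubated 2 h at room temperature before reading.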
PTAP TSG101 blk: blocks PTAP/TSG101 interaction to inhibit HIV-1 budding. Q99816. Fluorescence polarization, FITC-PTAP peptide / Tsg101 binding. Potency, µM (top dose mostly 115 µM), for inactives: at the top dose activity change, negative = inhibition, usual class: inhibitors. 340,000 tested, under 10 active. AID 493005; active = well fitted inhibition curve with a large enough effect in the main read-out, with a control signal flat, not every such curve was filed as active; inconclusive = small, poorly fitted or top-dose-only effect, or effect the other way, or a change in a side signal; inactive = no such curve, though single readings can be large or run the other way; note: potency is the fitted concentration of half-maximal effect; % of control where 0% means no effect
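Fluorescence polarization binding of Tsg101 binding domain (10 uM final) to FITC-labeled PTAP peptide (50 nM final) in HEPES pH 7.5 buffer with NaCl, Tween 20, EDTA, TCEP. Compounds added before peptide; binding 20 min at RT.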
PLK1 PBD block: inhibitors of human PLK1 polo-box domain binding; Plk1 PBD binding of FITC phosphopeptide, fluorescence polarization; Potency, µM, without a hit: max response, negative = inhibition, usual class: inhibitors; 360,000 compounds, 2.8% hits; AID 720504; note: potency is the fitted concentration of half-maximal effect; series mostly up to about 57 µM; % is set by controls: 0 for no effect and ±100 for the full control effect; nearly all actives have a fitted effect of over 65% in size
The depositor's hits bear a star; ? = inconclusive; . = no result given. The list is not random: actives were taken first. Their share in the collection is about 3.1%. Unless noted, calls come from the whole dose curve; as a rule, active = well fitted curve in the direction sought with a large enough effect; inconclusive = small, poorly fitted or top-dose-only effect, or another doubt; inactive = no such curve, though single readings can be large; an effect the other way counts as inactive or inconclusive.

SMILES | TSHR antagonist | uPA generation | VDR inhibitor | PTAP TSG101 blk | PLK1 PBD block
CC(=O)c1ccc(NC(=S)Nc2cccc(S(=O)(=O)Nc3c(C)n(C)n(-c4ccccc4)c3=O)c2)cc1 | -1.0 | 0.2% | -0.5% | 0.5% | 23.8µM*
COc1ccccc1NS(=O)(=O)c1cc(NC(=O)c2cnccn2)ccc1N1CCOCC1 | -2.3 | -3.0% | 0.6% | -2.4% | -5.7%
COCCNC(=O)C1(C)CCCN(C(=O)c2cccc(C#N)c2)C1 (centres undefined) | . | . | . | . | -7.4%
Cc1ccc(N(CC(=O)N2CCN(c3ccccc3)CC2)S(=O)(=O)c2c(C)noc2C)cc1 | . | . | -5.0% | . | .
O=C(O)CCN1C(=O)/C(=C/c2cn(-c3ccccc3)nc2-c2cccs2)SC1=S | -1.7 | 0.4% | ? | ? | 29.9µM*
COc1cc(NS(=O)(=O)c2ccc(C)cc2C)cc(OC)c1OC | -87.3* | -11.5% | 21.0% | -3.6% | -0.6%
CN(C)/N=C/c1c(O)ccc2ccccc12 | 1.8 | 7.2% | -4.6% | -2.7% | -3.4%
COC(=O)C(C)N1C(=O)S/C(=C\c2ccc(-c3ccc(C(=O)O)cc3C)o2)C1=O (centres undefined) | -10.3 | 1.6% | 22.4µM* | 0.3% | 29.9µM*
CSc1ccc(CCNC(=O)Cn2ncc3c(=O)oc4ccc(C)cc4c32)cc1 | . | . | -19.5% | . | .
COc1ccc(-n2c(Cc3cccn3C)nnc2SCC(=O)Nc2nccs2)cc1 | 0.2 | 10.6% | 5.3% | -3.9% | -0.4%
CCOC(=O)c1cc(-c2ccc(/C=N\n3cnnc3)o2)ccc1Cl | -3.5 | -3.4% | 22.5% | 3.6% | -8.7%
CC(C)NC(=O)N1CCCC2(CCN(C(=O)c3ccco3)CC2)C1 | . | . | 1.6% | . | .
O=C(O)CN1C(=O)/C(=C\c2cccc(OC(=O)c3ccco3)c2)SC1=S | -9.9 | 2.7% | -20.7% | -1.4% | -20.7%
COc1ccc(C(=O)OCc2ccccc2F)cc1S(=O)(=O)N1CCCC1 | 1.7 | -2.4% | -10.0% | -4.1% | -7.7%
O=c1c2ccccc2n(Cc2cccc(Cl)c2)c(=O)n1CCc1ccccc1 | . | . | -5.7% | . | .
COc1ccc(NC(=O)NCc2c(-n3cccc3)sc3c2CCCC3)c(OC)c1 | . | . | 16.1% | . | .
Cc1no[n+]([O-])c1COc1ccc(/C=C(\C#N)C(N)=O)cc1 | 0.0 | -1.3% | ? | -4.4% | 21.2µM*
CCNS(=O)(=O)c1ccc(NC(=S)NCC2CCCO2)cc1 (centres undefined) | 30.6 | 0.9% | ? | -1.6% | 23.8µM*
O=c1oc2ccccc2c(Cl)c1CN1CCCCC1 | 8.6 | ? | 3.6% | -0.8% | 11.9µM*
Oc1ccc(-c2sc(Nc3ccccc3)n[n+]2-c2ccc(F)cc2)cc1 | 6.0 | 5.5% | -19.3% | -3.5% | -20.2%
CC[C@@H](C)[C@H](NS(=O)(=O)c1cccc2ccccc12)C(=O)N[C@H](C=O)Cc1c[nH]c2ccccc12 | . | . | 31.6µM* | . | .
N#Cc1c(N)n(-c2ccccc2)c(=O)c2cc([N+](=O)[O-])ccc12 | -1.5 | -3.2% | 44.7µM* | 0.0% | -14.8%
O=C(NCC(=O)N1CCCC1)c1ccc(Br)cc1 | -4.3 | -1.8% | -0.6% | -8.1% | -3.5%
Cc1cccc(NC2SC(=O)N(c3ccccc3)C2=O)c1 (centres undefined) | 8.5 | -0.1% | -6.6% | -1.5% | -4.7%
Cc1cc(C)c2nc(-c3ccccn3)cc(C(=O)NCCc3ccc(S(N)(=O)=O)cc3)c2c1 | -2.4 | -3.6% | 16.5% | -1.6% | 29.9µM*
COc1ccc(-c2cn(-c3ccc(C)c(C)c3)c(=S)[nH]2)cc1OC | 4.3 | 16.6% | -27.4% | -2.0% | 29.9µM*
Cc1cc(C)c2c(=O)c(C#N)coc2c1 | 3.8 | -10.1% | -0.7% | -2.3% | 16.8µM*
COc1ccccc1C(=O)Nc1cccc(NC(=O)c2ccccc2C)c1 | 18.0 | -11.8% | -13.9% | -2.2% | 21.2µM*
COc1ccc(C(=O)Nc2ccccc2C(=O)NC2CC2)c(OC)c1OC | . | . | . | . | 1.7%
